A1 inh: caspase 3/7 activation in MEF A1-2A-BIM cells, primary screen, A1 inhibitor project, cell-based, luminescence, HTS | caspase activation, % (test concentration not listed) | Caspase-Glo 3/7 luminescence, 3 h; percent of clofoctol response, vehicle zero | AID 2462, 2010 | 330,000 compounds, 0.066% hits;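 active = over half of replicate activation scores above 10%, or exactly half above 10 with the replicate mean above 10; inconclusive = replicate mean below 10 yet half the replicates above 10; inactive = over half of replicates below 10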
CSC inhib: cancer stem cell viability inhibitors, primary screen, luminescence; cancer stem cell-like cells viability; inhibition, % at 7.5 µM; 300,000 compounds, 1.1% hits; AID 2717, 2010; in the data active = inhibition above about 75%; inconclusive = no clear call, values can overlap the other calls; tested in HMLE shEcad cells
aSyn UTR inh: MLPCN primary screen, SNCA 5' untranslated region; alpha-synuclein 5'UTR reporter, inhibitor activity; inhibition, % (tested at 7.5 µM); 300,000 compounds, 0.82% hits; in the data active = inhibition above about 60%; inconclusive = no clear call, values can overlap the other calls;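 note: H4 neuroglioblastoma cells stably carrying SNCA 5'UTR luciferase fusion; 0% = DMSO wells and 100% = positive control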
Mdm2 MdmX PPI: inhibitors of human Mdm2-MdmX association, primary screen, cell-based, luminescence, split luciferase, SaOS-2, uHTS | Protein Mdm4 (Homo sapiens) + E3 ubiquitin-protein ligase Mdm2 (Homo sapiens), … | SaOS-2 split-luciferase Mdm2/MdmX complementation | inhibition, % at 8 µM | 330,000 compounds, 3% hits | AID 485346, 2010;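 active = inhibition of at least 50% at 8 µM in the primary screen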
Beta cell apopt: inhibitors of cytokine-induced beta cell apoptosis, primary screen, luminescence. INS-1E cytokine-induced death, ATP luminescence, 48 h; percent of positive-control rescue, neutral wells zero. protection from apoptosis, % (test concentration not listed). 300,000 compounds, 0.8% hits. AID 435005, 2010;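 active = Every replicate reaches about 75%, or at least half do and their mean reaches it too, limit read from the data; inconclusive = At least half of replicates reach the limit but their mean does not; inactive = Under half of replicates reach the limit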;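 note: 0% = cytokine-treated negative control wells and 100% = positive control rescue; higher means more ATP so stronger rescue from cytokine killing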
Mdm2 MdmX conf: Mdm2-MdmX complex disruptors, retested hits, confirmation, luminescence, single concentration; shares compounds with Mdm2 MdmX PPI; Mdm2-MdmX binding, luminescent assay; inhibition, % at 8 µM; 10,000 compounds, 55% hits; in the data active = inhibition above about 40%
FLuc counter: full-length luciferase signal inhibition, confirmation, counter-screen for Mdm2/MdmX interaction inhibitor project, cell-based, single concentration, SaOS-2; shares compounds with Mdm2 MdmX PPI; SaOS-2 full-length luciferase counterscreen, luminescence; inhibition, % at 8 µM; 6,200 compounds, 77% hits; AID 504607, 2011;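 active = mean inhibition at 8 µM reaching about 37%, which flags the compound as non-specific, limit read from the data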;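 note: p53-null SaOS-2 cells with luciferase driven by a doxycycline-inducible promoter; compound on cells about two nights before reading with doxycycline added after day one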
Starred values were filed as active, the others as inactive; ? = inconclusive; . = no result shown. Shown are actives, neighbours in structure and some others; about 4.1% of the full set was active somewhere.

SMILES	A1 inh	CSC inhib	aSyn UTR inh	Mdm2 MdmX PPI	Beta cell apopt	Mdm2 MdmX conf	FLuc counter
CCOC(=O)C1=C(C)N(CCC(=O)O)C(=O)NC1c1ccccc1Cl (stereo not given)	1	-13	-26	-2	1	.	.
CCOc1cc(NCc2ccccc2)c2ncn(C(C)C)c2c1	-1	.	.	11	-5	.	.
O=C(Nc1nc(-c2nc3ccccc3s2)cs1)c1ccco1	-1	-5	-161	73*	1	-15	.
Cc1cc(C)c(Cn2c(=O)n(CCCC(=O)NCc3ccco3)c(=O)c3sccc32)c(C)c1	0	20	34	51*	3	40*	80*
O=c1cc(N/N=C/c2ccccc2)[nH]c(=O)[nH]1	0	14	23	70*	64	21	.
Cc1sc2ncnc(N3CCC(C)CC3)c2c1C	0	4	47	20	3	.	.
Cc1ccc(NS(=O)(=O)c2ccc(NC(=O)c3cccc(NC(=O)C(C)C)c3)cc2)cc1	0	37	-1	14	21	.	.
CCN(CC)c1ccc(/C=N/NC(=O)c2c(Cl)cnn2C)c(O)c1	-1	-6	90*	71*	95*	81*	27
COc1ccc(OCC(=O)Nc2nc3c(s2)CCCC3)cc1	.	.	-30	11	.	.	.
Cc1ccc(NC(=O)c2cc(S(=O)(=O)N(C)C)ccc2N2CCCC2)cc1F	-1	22	2	52*	-8	38	.
O=C(c1ccc(S(=O)(=O)Cc2ccccc2Cl)c([N+](=O)[O-])c1)N1CCN(c2ccccn2)CC1	0	37	-47	75*	-27	64*	39*
CC(NS(=O)(=O)c1cc(C(F)(F)F)ccc1Cl)C(=O)N(C)C1CCN(C)CC1 (stereo not given)	-1	-11	.	0	-2	.	.
CCN(Cc1ccccc1)c1ccc(/C=N/NC(=S)NC(C)C)cc1	0	?	24	41	11	.	.
COc1cc(/C=C2\C(=N)N3N=C(S(C)(=O)=O)SC3=NC2=O)ccc1OCCOc1ccccc1C	1	22	-27	.	9	.	.
Cc1[nH]n(-c2ccc(Br)cc2)c(=O)c1/C=N/NC(=O)c1ccccc1	-9	80*	47	53*	104*	52*	47*
Oc1ccc(Nc2nc(-c3ccccc3O)nc3ccccc23)cc1	0	83*	-35	54*	-1	24	.
CCCCNc1c(-c2ccc(OC)c(SC(C)CC)c2)nc2ccc(C)cn12 (stereo not given)	-2	100*	.	89*	120*	37	.
COc1ccc(-c2ccc3c(c2)S(=O)(=O)c2cccc(C(=O)NC[C@@H]4CCCO4)c2C3=O)cc1OC	1	-16	.	35	0	.	.
COc1ccc(-c2ccc3oc(-c4ccc(OC)cc4)c(C#CC4(O)CCCCC4)c3c2)cc1	-1	77*	35	70*	0	32	.
N=c1n(CCCOc2ccccc2Cl)c2ccccc2n1CC(N)=O	0	-5	15	65*	5	42*	63*
O=C(N/N=C/c1ccccc1)c1ccc2c(c1)OCO2	-7	1	-42	-74	0	.	.
COc1cccc(NC(=S)N2CCN(S(C)(=O)=O)CC2)c1	0	1	.	10	-1	.	.
c1ccc(CN2CCC(Nc3nc(-c4cccs4)nc4ccccc34)CC2)cc1	0	109*	62*	93*	24	34	74*
COc1ccccc1N(C)S(=O)(=O)c1ccc(C)c(C(=O)NCc2ccccn2)c1	0	-4	.	6	5	.	.
Cc1cc(C(=O)Cn2ncc(Cl)c(Cl)c2=O)c(C)n1CC(F)(F)F	1	.	-49	98*	.	67*	2
CN(C)C(=O)CCc1ccc2c3c([nH]c2c1)[C@]1(CCC2CCCC2)[C@@H](C(=O)N2CCOCC2)C[C@H](CC(=O)NCc2cccc(C(F)(F)F)c2)C(=O)N1CC3	.	.	.	61*	.	53*	59*
